High-throughput results deposited in PubChem by National Center for Advancing Translational Sciences (NCATS).
Pf growth 48h – P. falciparum growth inhibition at 48 hours (one generation). Potency, µM (titrated, usually from 28.7 µM), for inactives: at the highest dose activity change, negative = inhibition, actives largely listed as inhibitors. 5.9% of 310,000 active. P. falciparum luciferase growth in erythrocytes, 48 h; further: potency means the concentration at half of the fitted maximal effect; on the % scale 0 is the no-effect control and ±100 the full control effect
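Firefly luciferase activity from engineered P. falciparum reports growth; inhibitors lower the luminescent signal. Cultures contained 2% hematocrit erythrocytes at 0.1% final parasitemia.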
AMA1-RON2 inh – disrupts binding of P. falciparum AMA1 to RON2 | AlphaScreen AMA1-biotinylated RON2 peptide binding | Potency, µM (top dose mostly 58.2 µM), inactives show top-dose activity change, negative = inhibition, most hits filed as inhibitors | 0.2% of 360,000 active | AID 720542;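 further: potency means the concentration at half of the fitted maximal effect; 0% = vehicle wells and -100% = peptide control; nearly all actives have a fitted effect of over 45% in size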
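AMA1 (3D7) with his tag at 25 nM final met compounds first, then biotinylated RON2 peptide at 25 nM; detection used donor plus acceptor beads, 10 µg/mL apiece, read by AlphaScreen after 30 min at room temperature.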
CHX counter – counter-screen for Shiga toxin inhibitors: cycloheximide protein synthesis inhibition; AID 2314; max response, %; cell reporter, cycloheximide protein synthesis inhibition counterscreen; 12% of 300,000 active; in the data active means max response mostly above about 13%, no sharp cut-off; inactive means mostly below about 14%; further: read at 38.3 µM for the half of the compounds with a filed dose; 0% is about no effect
Pf growth 96h – inhibits malaria parasite growth, 96 h; P. falciparum luciferase reporter growth, 96 h; 6.9% of 320,000 active; Potency, µM (doses to about 28.7 µM), for the others: top-dose activity change, negative = inhibition, usual class: inhibitors; further: potency means the concentration at half of the fitted maximal effect; on the % scale 0 is the no-effect control and ±100 the full control effect
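Infected RBCs, 2% Hct / 0.05% parasitemia final; luciferase-reporter P. falciparum; cpd 96 h, 37 C, 5% CO2; luciferase detection reagent; luminescence.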
HCV inh – blocks hepatitis C virus; Huh7.5.1 HCVcc-Cre infection, luciferase reporter, 44 h; Potency, µM (doses to about 41.8 µM), for inactives: at the top dose activity change, negative = inhibition, most hits filed as inhibitors; 3.4% of 340,000 active; AID 651820; further: potency means the concentration at half of the fitted maximal effect; on the % scale 0 is the no-effect control and ±100 the full control effect
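Infectious HCVcc-Cre (~0.5 moi) was added to cells just after compound, with cells seeded 4 h earlier at 1,000 per well. Luciferase activity after 44 h culture reported infection; substrate was incubated 15 min at room temperature before reading.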
Shiga toxin inh – Shiga toxin inhibition. Vero cells, Shiga toxin protein synthesis inhibition reporter. inhibition, % at 38.7 µM. 9.2% of 290,000 active; in the data active means inhibition mostly above about 28%, no sharp cut-off; inactive means mostly below about 43%; further: 0% is about no effect
* hit, by the source's call; ? = inconclusive; . = no result given; + = active, no number; [ ] = remark or other dose. This is a sample that favours compounds with a hit; in the whole collection about 21% have one here. Unless noted, the call rests on the fitted dose curve; in most records, active means well fitted curve in the direction sought with a large enough effect; inconclusive means small, poorly fitted or top-dose-only effect, or another doubt; inactive means no such curve, though single readings can be large; an effect the other way counts as inactive or inconclusive.

SMILES	Pf growth 48h	AMA1-RON2 inh	CHX counter	Pf growth 96h	HCV inh	Shiga toxin inh
CCOC(=O)c1ccc(N2C(=O)c3n[nH]c(C)c3C2c2ccco2)cc1 (stereo unspecified)	-18%	-1%	6	27%[5.75 µM]	-1%	-6
Cc1ccccc1CNC(=O)c1csc([C@H]2C[C@H](O)[C@@H](CO)O2)n1	.	-1%	.	.	.	.
Cc1ccc(S(=O)(=O)NCC2CCC(C(=O)N3CCN(C)CC3)CC2)cc1 (stereo unspecified)	12%	3%	-1	?	?	13
COc1ccc2nccc(/C=C/c3ccnc4ccc(OC)cc34)c2c1	3.3µM*	-19%	4	3.7µM*	?	7
Cc1ccc(C)c(NC(=O)CN(C)C(=O)C2=NNC(=O)CC2)c1	.	1%	.	.	6%	.
CN1CCN(CC(=O)Nc2ccc(OC(F)(F)F)cc2)CC1	-7%	-20%	5	-14%	?	-4
COC(=O)C1=C(C)NC2=C(C(=O)CC(C)(C)C2)C1c1cccc(C)n1 (stereo unspecified)	-17%	16%	2	?	4%	0
Cc1cnc(NC(=O)c2sc(Nc3ccccc3)nc2N)o1	29%	37%	28*	8%	?	90*
CSc1nc(C2CC2)cc(-c2cccs2)c1C#N	9%	-11%	-1	?	11µM*	-3
O=C(NCc1ccccc1)C1(CC2CC(c3ccccc3)=NO2)CCNCC1 (stereo unspecified)	12µM*	-18%	.	?	?	.
COc1ccc(C(=O)C(CN2CCOCC2)c2ccccc2)cc1F (stereo unspecified)	7%	0%	2	-21%	?	-7
Cc1[nH]c(=O)[nH]c(=O)c1S(=O)(=O)Nc1cccc([N+](=O)[O-])c1C	13%	7%	-1	38%	20%	-11
N#Cc1c(NC(=O)C2CC(c3c(F)cccc3Cl)=NO2)sc2c1CCC2 (stereo unspecified)	-9%	15%	23*	3%	32%	36*
O=C(CNc1cc(S(=O)(=O)N2CCCC2)ccc1OCC(F)(F)F)Nc1cc(Cl)cc(Cl)c1	6%	.	-1	2%	.	-7
CC(=O)Nc1ccc(C(=O)CSc2nnnn2C2CCCC2)cc1	7%	0%	15*	7%	24%	24
CN(CCOc1ccccc1)C(=O)c1cc(S(=O)(=O)N2CCOCC2)ccc1Cl	?	-24%	.	1%	?	.
O=C(N/N=C/C(Cl)=C/c1ccccc1)c1cnccn1	?	66%	27	?	7%	57*
N/C(=N\OC(=O)C(c1ccccc1)c1ccccc1)c1cccnc1	?	11%	22	10µM*	13%	-6
Cc1ccc(/C=N/Nc2nc(C)cc(C)n2)cc1	9%	81%	14*	12%	14%	57*
Nc1nn(-c2ccccc2)c(N)c1N=Nc1cccc(F)c1	142%	10%	62*	200%	?	88*
CCN(C[C@H]1N[C@@](CC)(C(=O)OC)[C@H]2C(=O)N(C)C(=O)[C@@H]12)C(=O)Nc1ccc(C)cc1	.	18%	.	.	3.2µM*	.
CCOc1cc2c(cc1OCC)-n1cccc1C(c1c(O)cccc1OC)NC2 (stereo unspecified)	13µM*	?	-2	-28%	?	-11
COc1ccc(-c2n(-c3ccccn3)c3ccccc3[n+]2-c2ccccn2)cc1	10µM*	-1%	4	4.1µM*	6%	22
C#CCOc1c(Br)cc(/C=N/O)cc1OCC	.	12%	-1	26%	2.2µM*	-13
Fc1ccc(-n2ncc3c(SCc4cccnc4)ncnc32)cc1	-22%	40%	20*	29%	?	23
SMILES	Pf growth 48h	AMA1-RON2 inh	CHX counter	Pf growth 96h	HCV inh	Shiga toxin inh
CCCNC(=O)CSc1nnc(NC(=O)C2CC(=O)N(c3ccccc3OC)C2)s1 (stereo unspecified)	.	29%	.	.	.	.
COc1ccccc1CN(C)C(=O)CN1C(=O)c2ccccc2C1=O	13%	2%	3	?	0%	17
COc1ccc(/C=N\NC(=O)c2cccc([N+](=O)[O-])c2)cc1Cn1cc([N+](=O)[O-])cn1	?	.	9	32%	.	18
COc1ccc(NC(=S)N2CCN(C(c3ccccc3)c3ccccc3)CC2)c(OC)c1	5.2µM*	-20%	0	72%	?	-5
O=C(NCc1ccccc1)C(c1ccccc1)n1c(-c2ccccn2)nc2ccccc21 (stereo unspecified)	.	0%	.	.	.	.
CCSc1nnc(NC(=O)c2cccnc2)s1	34%	8%	17*	-12%	11%	35
Cc1cccc(N(Cc2ccccc2)C(=O)c2cc(S(=O)(=O)N3CCOCC3)ccc2Cl)c1	12µM*	-16%	.	?	?	.
Nc1nnc(SCCOc2ccc(Br)cc2)s1	27%	0%	18*	.	?	37
C[C@H]1[C@H](C)CC[C@]2(C(=O)O)CC[C@]3(C)C(=CC[C@@H]4[C@@]5(C)CC[C@H](O)C(C)(C)[C@@H]5CC[C@]43C)[C@H]12	4%	6%	-4	37%	0.32µM*	-9
COc1cc(/C=N/NC(=O)c2cccc([N+](=O)[O-])c2)ccc1O	0%	69%	20	13%	12%	21
COc1ccc(NC(c2ccccc2)P(=O)(Oc2ccccc2)Oc2ccccc2)cc1 (stereo unspecified)	4%	-13%	11*	24%	8%	-3
COc1ccc(NC(=O)CSc2nc3ccccc3c(=O)n2CCCC(=O)NCC2CCCO2)c(OC)c1 (stereo unspecified)	?	-1%	-2	-18%	?	21
CCCOc1ccc(-c2nc(C#N)c(N3CCN(CC)CC3)o2)cc1	?	-20%	-1	10µM*	-20%	-2
Cc1ccc(C)n1-c1ccc(N2CCOCC2)c([N+](=O)[O-])c1	?	-6%	-1	?	-6%	23
COC(=O)C1=C(c2ccc(F)cc2OCc2ccccc2)C[C@@H]2CC[C@H]1N2C(=O)NC1Cc2ccccc2C1	?	-4%	.	1.7µM*	11µM*	.
CC(C)(C)OC(=O)N[C@H](C(=O)OC(C)(C)C)c1ccc2ccccc2c1	?	0%	.	?	0%	.
CN(C(=O)c1ccccc1Cl)c1ccccc1C(=O)NCc1ccccc1	0%	-5%	-1	13%	13%	-10
COc1ccc(C(=O)Nc2ccc(S(=O)(=O)N3CCCCC3C)cc2)c(OC)c1OC (stereo unspecified)	?	-11%	14	24%	11µM*	25
O=C(Nc1ccccn1)c1ccc(Cl)c(S(=O)(=O)N2CCc3ccccc32)c1	?	23%	.	?	?	.
Cc1cc(O)c(C(=O)/C=C/c2ccc(Cl)cc2)c(=O)o1	?	58%	32*	?	-7%	50*
CC(=O)c1ccc(OCC(=O)OCC(=O)c2ccc(S(=O)(=O)N3CCCCC3)cc2)cc1	.	13%	.	.	.	.
CCc1nc2ccccc2n1CCc1ccccc1	?	-4%	-2	54%	3%	-2
COc1ccccc1OCC(=O)NCCNC(=O)COc1ccccc1OC	?	2%	-5	2.3µM*	-7%	-7
